Screening data (PubChem)
The list is not random: actives were taken first. Their share in the collection is about 2.6%.
CRFBP-R2 block: antagonists of CRF-BP/CRF-R2 complex, primary screen, cell-based, HEK293, calcium dye fluorescence, uHTS. inhibition, % at 11.8 µM. 0.59% of 350,000 active. CRF-induced calcium fluorescence;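 active means inhibition of the ligand-induced calcium signal above about 50% at the single tested concentration, limit read from the data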
CRFR2-BP ag: agonists of CRF-BP/CRF-R2 complex, primary screen, cell-based, HEK293, calcium dye fluorescence, uHTS; calcium dye fluorescence (FLIPR); percent of saturating CRF peptide response; activation, % at 13.2 µM; 0.46% of 350,000 active; AID 588473, 2011;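 active means activation of at least 50%, plus an integration ratio under a set limit after plate pattern correction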;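 further: plate controls were neutral control wells without compound for no effect and CRF at EC100 for full effect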
IDE act: human IDE activators in live cells, primary screen, fluorescence polarization, HEK cells, FAbeta-B substrate; Insulin-degrading enzyme (Homo sapiens), P14735; FAbeta-B cleavage; 0% vehicle, 100% cell-free pure enzyme wells; activation, % at 5.96 µM; 0.073% of 340,000 active; AID 493087, 2011;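 active means activation above the mean of all tested compounds plus 3 SD, set per screening campaign, cut at about 17% in these data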
Target sequence (P14735 whole entry, looked up): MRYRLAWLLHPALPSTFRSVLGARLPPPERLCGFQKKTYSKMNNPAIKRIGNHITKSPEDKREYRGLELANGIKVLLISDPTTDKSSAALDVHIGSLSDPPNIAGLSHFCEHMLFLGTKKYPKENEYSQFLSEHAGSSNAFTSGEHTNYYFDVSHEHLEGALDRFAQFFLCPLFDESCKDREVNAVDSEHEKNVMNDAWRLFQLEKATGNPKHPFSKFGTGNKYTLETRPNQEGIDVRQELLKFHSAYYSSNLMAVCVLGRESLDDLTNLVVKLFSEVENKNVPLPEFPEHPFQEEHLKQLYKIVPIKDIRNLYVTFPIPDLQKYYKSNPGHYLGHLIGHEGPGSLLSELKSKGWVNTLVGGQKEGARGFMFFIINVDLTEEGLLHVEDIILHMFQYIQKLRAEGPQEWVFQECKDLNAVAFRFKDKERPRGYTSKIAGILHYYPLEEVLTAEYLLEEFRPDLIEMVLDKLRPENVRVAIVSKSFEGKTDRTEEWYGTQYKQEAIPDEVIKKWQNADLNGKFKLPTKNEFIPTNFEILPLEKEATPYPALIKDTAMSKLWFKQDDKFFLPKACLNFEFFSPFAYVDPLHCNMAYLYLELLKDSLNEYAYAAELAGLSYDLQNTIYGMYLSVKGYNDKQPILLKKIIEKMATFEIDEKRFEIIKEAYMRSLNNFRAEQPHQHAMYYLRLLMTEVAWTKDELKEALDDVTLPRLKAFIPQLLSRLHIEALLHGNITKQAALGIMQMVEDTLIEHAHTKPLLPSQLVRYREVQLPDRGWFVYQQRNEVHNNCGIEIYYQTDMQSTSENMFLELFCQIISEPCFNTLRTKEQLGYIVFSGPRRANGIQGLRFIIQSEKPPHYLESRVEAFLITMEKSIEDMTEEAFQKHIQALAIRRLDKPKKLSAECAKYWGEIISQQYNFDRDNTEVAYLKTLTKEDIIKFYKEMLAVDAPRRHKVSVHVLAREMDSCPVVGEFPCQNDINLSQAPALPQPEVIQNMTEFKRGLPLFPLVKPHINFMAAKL
TPT1 inhibitor: Candida albicans TPT1 enzyme inhibitors, primary screen, biochemical, fluorescence polarization. recombinant caTPT1, FP RNA substrate dephosphorylation. AID 1962, 2009. tRNA 2'-phosphotransferase TPT1 (Candida albicans SC5314). 0.81% of 300,000 active. inhibition, % at 5 µM;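 active means inhibition above the mean of all tested compounds plus 3 SD, set per screening campaign, cut at about 24% in these data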;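 further: plate controls were DMSO alone for no effect and ferristatin control at 100 nM for full effect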
Myeloid diff 2: induction of myeloid progenitor differentiation, primary screen, cell-based, flow cytometry, MLPCN library | ER-HoxA9 myeloid progenitors, lysozyme-GFP differentiation | calls only at 10 µM | 1% of 360,000 active | AID 624256, 2012;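 active means normalized GFP-positive differentiation at or above the plate's own cutoff, the solvent-only control mean plus 3 SD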;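 further: cells exposed to compound for four days before flow analysis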
IDE cell inh: human IDE inhibitors in live cells, primary screen, fluorescence polarization, HEK cells, FAbetaB substrate. 0.41% of 320,000 active. FAbetaB cleavage. Insulin-degrading enzyme (Homo sapiens), P14735. inhibition, % at 5.59 µM;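 active means percent inhibition above the average of all tested compounds plus 3 SD, set per screening campaign, cut at about 16% in these data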;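 further: IDE supplied by intact live HEK cells; FP after avidin binding of uncleaved biotin substrate so inhibition keeps polarization high; 0% = DMSO wells and 100% = 60 µM reference IDE inhibitor Ii1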
Myeloid diff: inducers of myeloid progenitor differentiation, confirmation, cell-based, GFP/Mac1 flow cytometry, cherry pick 01; AID 651706, 2012; ER-HoxA9 myeloid progenitors, GFP/Mac1 double-positive flow; calls only; shares compounds with Myeloid diff 2; 2% of 2,300 active;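 active means share of green or green-and-red cells above 9 and 9% in run 1 or 4 and 3% in run 2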
GFP autofluor: counter-screen for myeloid differentiation promoters: compound fluorescence; fluorescence response, % (no concentration beside the values); ER-HoxA9 myeloid progenitors, no estrogen, GFP autofluorescence flow cytometry; vehicle wells 0%, positive control 100%; 7.4% of 2,300 active; shares compounds with Myeloid diff 2;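 active means over 5% cells positive for green fluorescent reporter, or over 2% positive for both it and APC stain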;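 further: range taken on the double positive population between DMSO and positive control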
The depositor's hits bear a star; i = inactive; · = no result given; + = active, no number.

SMILES	CRFBP-R2 block	CRFR2-BP ag	IDE act	TPT1 inhibitor	Myeloid diff 2	IDE cell inh	Myeloid diff	GFP autofluor
COc1ccc(NC(=S)NC(NC(=O)C(C)C)C(Cl)(Cl)Cl)c([N+](=O)[O-])c1 (stereo not given)	18	-1	4	-4	+	4	i	1
COc1ccc(NC(=O)CSc2nnc(NC(C)=O)s2)c([N+](=O)[O-])c1	-6	0	3	-4	i	-2	·	·
CCC(=O)Nc1ccc(C(=O)NNC(=O)C(c2ccccc2)c2ccccc2)cc1	-2	1	1	-3	i	-7	·	·
Cc1ccc(OCC(=O)Nc2cc(Cl)ccc2-n2cncn2)c(C)c1	-4	-1	·	·	i	·	·	·
COc1cc(NC(=O)c2cc(S(=O)(=O)N3CCCCC3)ccc2N2CCOCC2)cc(OC)c1	12	-1	5	-2	+	-3	i	2
CCCC(=O)Nc1ccc(-c2nc3cc(C)ccc3o2)cc1	-10	0	-2	-5	i	7	·	·
CCCCN(CCCC)S(=O)(=O)c1ccc(NS(=O)(=O)c2ccc(NC(C)=O)cc2)cc1	8	2	5	-3	i	0	·	·
Cc1ccc(NC(=O)c2ccc([N+](=O)[O-])s2)cc1S(=O)(=O)N1CCOCC1	-1	-1	3	·	+	-2	i	0
CSc1ccc(/C=C/C(=O)OCC(=O)N2CCN(S(=O)(=O)c3ccc(C)cc3C)CC2)cc1	-6	0	-10	·	i	1	·	·
CCc1ccc(OCC(=O)NCc2ccco2)c(Br)c1	-1	-1	2	1	i	0	i	0
CCOC(=O)c1ccc(CSc2ncn[nH]2)o1	2	1	0	-3	i	1	i	0
CCCCOc1cccc(C2C(C(=O)c3ccc(C)o3)=C(O)C(=O)N2c2nnc(C)s2)c1 (stereo not given)	-18	11	-4	·	+	·	i	2
CC1=N/C(=C\c2ccc([N+](=O)[O-])cc2)C(=O)N1c1ccc(F)cc1F	-8	3	-2	3	·	-1	·	·
COc1ccc2c(c1)C(=O)N1[C@H]3c4cc(C)ccc4OC[C@@H]3[C@H](c3ccccc3)[C@]1(C)C(=O)N2	2	2	0	0	+	-1	i	0
Cc1ccc(S(=O)(=O)N(CC(=O)NCc2ccncc2)Cc2ccccc2F)cc1	-7	-1	-2	1	i	1	·	·
C#CCOCCOCCOCCNc1nc(N2CCOCC2)nc(N2CCN(C(=O)[C@H]([C@@H](C)CC)n3cc(CCCCN)nn3)CC2)n1	11	-1	-3	0	+	5	i	1
Cc1cc(=O)[nH]c(/N=C(\N)Nc2ccc(Oc3ccccc3)cc2)n1	0	1	1	0	i	3	·	·
O=C(c1ccc(S(=O)(=O)N2CCOCC2)cc1)N1CCN(c2ccc(F)cc2)CC1	23	0	2	-2	i	0	i	0
COC(=O)CCCC1=CC2=C(c3ccccc3)C(=O)C(C)(OC(=O)C3CCCC3)C(=O)C2=CN1CCN1CCOCC1 (stereo not given)	3	1	2	-28	i	-6	·	·
COc1ccc(-n2c(SCC(=O)Nc3cc(C)on3)nc3c(c2=O)SC(C)C3)cc1 (stereo not given)	-9	0	·	·	i	·	·	·
O=c1[nH]c(=S)n2c(c1-c1ccccc1)OC(CBr)C2 (stereo not given)	28	4	·	·	+	·	i	4
CCOc1ccc(N=c2scc(-c3ccc(OC)cc3)n2CCO)cc1	80*	0	1	-2	i	-2	i	0
CN(C)/C=C(/C#N)C(=O)c1cccc(Oc2ccc(C(C)(C)C)cc2)c1	13	-1	-1	0	i	5	·	·
CC1(C)CC(=O)C2=C(C1)OC(/N=C/N1CCOCC1)=C(C#N)C2c1ccccc1 (stereo not given)	-2	-1	3	1	i	-3	·	·
Cc1ccc(C(=O)C[n+]2cccc3ccccc32)cc1	-19	2	2	21	+	4	i	1
SMILES	CRFBP-R2 block	CRFR2-BP ag	IDE act	TPT1 inhibitor	Myeloid diff 2	IDE cell inh	Myeloid diff	GFP autofluor
C[C@@H]1CN([C@H](C)CO)C(=O)c2cc(C#CC3CCCCC3)cnc2O[C@H]1CN(C)Cc1cccnc1	-1	0	·	·	i	·	i	0
CC(Oc1cc(Cl)ccc1Cl)C(=O)N/N=C\c1ccnn1C (stereo not given)	-7	2	-3	0	i	-3	·	·
COc1ccc(C(=O)C[n+]2ccc3c(c2)nnn3-c2ccccc2)cc1	-3	-1	-3	16	+	-1	i	0
CCOC(=O)NC(=O)/C(C#N)=C(/C)N(C)C	3	-2	3	-4	i	5	·	·
c1ccc(COc2cccc(-c3cc4nc(NCCN5CCOCC5)ccn4n3)c2)cc1	·	·	·	·	+	·	i	0
O=C(OCc1ccccc1)N1CCOCCOCCN(C(=O)OCc2ccccc2)CCOCCOCC1	13	-6	0	-5	+	-2	i	0
CC(C)CN1CCC(=O)N([C@H](CO)Cc2ccccc2)CC1	-9	3	5	1	i	0	·	·
Cc1ccc2c(c1)-c1c(cnn1CC(=O)Nc1ccccc1N1CCN(C)CC1)CO2	-15	-1	1	-3	i	3	i	0
O=C(NC(C(=O)N/N=C/c1ccncc1)c1n[nH]c(=O)c2ccccc12)c1ccccc1 (stereo not given)	4	-1	3	1	i	0	·	·
COc1ccc(-c2csc(C(O)c3ccc(F)c(F)c3)n2)cn1 (stereo not given)	·	·	·	·	+	·	i	1
Cc1cc2nc(-c3cccc(Br)c3)c(CC3CCCCC3)n2c(C)c1Br	·	·	·	·	i	·	·	·
CCOc1ccc(/C(O)=C2/C(=O)C(=O)N(c3nc(C)c(C)s3)C2c2ccco2)cc1 (stereo not given)	9	-2	-2	4	i	5	i	9.0*
